Screening data deposited in PubChem by The Scripps Research Institute Molecular Screening Center.
A selection: hits, their analogues and other compounds. The true share with any hit is near 3.5%.
GPR151 activ: human GPR151 activation; PathHunter beta-arrestin GPR151 cells, luminescence; activation, % at 11.2 µM; actives 1% (n = 650,000); AID 1508602; in the data active means activation above about 4.9%
Target sequence (Q8TDV0 whole entry, looked up): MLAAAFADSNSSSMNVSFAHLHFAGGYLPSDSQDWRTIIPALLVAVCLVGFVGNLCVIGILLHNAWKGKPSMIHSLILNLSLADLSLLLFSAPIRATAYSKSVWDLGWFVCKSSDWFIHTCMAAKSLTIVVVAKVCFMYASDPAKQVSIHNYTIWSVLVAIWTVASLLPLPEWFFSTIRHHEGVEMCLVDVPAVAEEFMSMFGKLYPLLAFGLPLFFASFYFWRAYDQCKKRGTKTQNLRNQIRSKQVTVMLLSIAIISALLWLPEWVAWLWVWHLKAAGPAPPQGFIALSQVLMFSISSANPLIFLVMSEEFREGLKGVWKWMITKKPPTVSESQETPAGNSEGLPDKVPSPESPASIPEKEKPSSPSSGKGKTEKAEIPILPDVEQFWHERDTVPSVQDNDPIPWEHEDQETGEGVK
MITF primary: inhibitors of human MITF; actives 0.91% (n = 650,000); AID 1259374; AlphaScreen MITF homodimerization, bead proximity signal; inhibition, % at 2.6 µM; in the data active means inhibition above about 50%
FBW7 activator: activators of human E3 ligase FBW7 | Q969H0 | AlphaScreen FBW7–phospho-cyclin E peptide binding, activator screen | normalized activity (activation), % at 26.1 µM | actives 0.13% (n = 650,000); in the data active means normalized activity above about 1.9%;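 further: purified mutant Fbw7 with reduced substrate affinity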
TEAD-YAP block: TEAD-YAP interaction inhibition; HEK-TIYL cells, TEAD-Gal4/YAP UAS-luciferase luminescence; actives 1.4% (n = 640,000); inhibition, % at 9.12 µM; in the data active means inhibition above about 32%
GPR151 conf act: human GPR151 activation, confirmation screen | shares compounds with GPR151 activ | GPR151 PathHunter beta-arrestin cells, luminescence, 90 min; % of EA-reagent control over plate median | activation, % at 11.2 µM | 6,700 tested, under 10 active | AID 1508609;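 active means mean percent activation across replicates above the confirmation screen cutoff of 4.91%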
GPR119 counter: counter-screen for GPR151 activators: effect on human GPR119. activation, % at 11.2 µM. GPR119 PathHunter beta-arrestin cells, luminescence, 90 min; 0 = compound-well median, 100 = enzyme-acceptor control. actives 0.3% (n = 6,700). shares compounds with GPR151 activ;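 active means mean percent activation in the counterscreen above 29.09%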;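 further: counterscreen on off-target GPR119 to flag nonselective hits from the GPR151 activator screen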
Hits are given with their value; i = inactive; nt = no result shown; ! = not active in a repeat.

SMILES | GPR151 activ | MITF primary | FBW7 activator | TEAD-YAP block | GPR151 conf act | GPR119 counter
CC(C)=CCC/C(C)=C/CO/N=C1\C[C@@H](O)[C@@H](O)[C@@H]2[C@@H]3C(=O)N([C@@H](C)c4ccccc4)C(=O)[C@@H]3CC[C@@H]12 | i | i | i | nt | nt | nt
O=C1/C(=C/c2ccc(Cl)cc2)C=C(c2ccccc2)N1c1ccc(F)cc1 | i | i | i | i | nt | nt
O=C(CSCc1c(F)cccc1Cl)Nc1ccc(S(=O)(=O)N2CCCC2)cc1 | i | i | i | i | nt | nt
O=C(O)c1ccc(NS(=O)(=O)c2cc(C(=O)O)ccc2Br)cc1 | 5.6 | i | i | i | i | i
CCCOC(=O)CN1C(=O)C2C3c4ccccc4C(c4ccccc43)C2C1=O (configuration not stated) | 5.0 | i | i | i | i | i
OCCNc1nc(Nc2ccncn2)nc2c1ncn2C1CCCCC1 | i | i | i | i | nt | nt
CN(C)CC(O)CN(c1cccc([N+](=O)[O-])c1)S(=O)(=O)c1ccccc1 (configuration not stated) | i | i | i | i | nt | nt
CCN(CC)CCNC(=O)c1cc(Cl)c(N)cc1OC | 6.6! | i | i | i | i | i
CCCN1C(=O)c2ccc(C(=O)NC3=NCCS3)cc2C1=O | 9.5 | i | i | i | i | i
COc1cc(C(=O)Nc2ccccc2)c2ccccc2n1 | i | i | i | i | nt | nt
Clc1ccccc1-c1nnc(SCCC2OCCCO2)o1 | i | i | i | i | nt | nt
CCOC(=O)CNC(=O)c1ccc(OC)c(Br)c1 | 5.6 | i | i | i | i | i
O=C(CSc1nc2ccccc2o1)Nc1ccc(S(=O)(=O)NC2CCCC2)cc1 | i | i | i | i | nt | nt
C=COCC(COC=C)(COC=C)COC=C | 5.2 | i | i | i | i | i
CCOc1ccc(NC(=O)CC2S/C(=N\N=C3/C=C(C)CC(C)(C)C3)NC2=O)cc1 (configuration not stated) | i | i | i | i | nt | nt
COc1ccc(-c2noc(CCC(=O)Nc3ccc(C)c(C)c3)n2)cc1 | 5.2 | i | i | i | i | i
COc1ccccc1Cc1nc2ccccc2nc1SCC(=O)Nc1cccc(C(F)(F)F)c1 | i | i | i | i | nt | nt
CC(C)=CCN1CCN(Cc2ccc3nonc3c2)CC1CCO (configuration not stated) | 5.4 | i | i | i | i | i
COc1ccccc1CN[C@H]1C[C@H]2C(=O)N[C@@H](CC(C)C)C(=O)N2C1 | 6.1 | i | i | i | i | i
CCOCCOC(=O)c1[nH]c2c(c1C)C(=O)CC(c1ccc(OCC)cc1)C2 (configuration not stated) | i | i | i | i | nt | nt
CC(C)(C)c1ccc(-c2nnc(NC(=O)c3ccc(Cl)cc3Cl)s2)cc1 | i | i | i | i | nt | nt
O=C(CN1CCN(Cc2ccccc2)C1=O)NCc1ccc(Cl)cc1 | 13 | i | i | i | i | i
O=C(Cc1ccc2c(c1)OCO2)Nc1cc(Nc2ccccc2C2=NCCN2)c(Cl)cn1 | i | i | i | i | nt | nt
O=C(O)CCC/C=C\C[C@H]1[C@@H](/C=C/[C@@H](O)CCc2ccccc2)[C@H](O)C[C@H]1O | i | i | nt | nt | nt | nt
Cn1c(C(=O)N2CCN(c3ccc(F)cc3)CC2)cc2c(=O)n3ccccc3nc21 | 5.6 | i | i | i | i | i
SMILES | GPR151 activ | MITF primary | FBW7 activator | TEAD-YAP block | GPR151 conf act | GPR119 counter
COC(=O)c1ccccc1NC(=O)Nc1nnc(N2CC(C)CC(C)C2)s1 (configuration not stated) | 6.6 | i | i | i | i | i
CCC(C)(C)NC(=O)CN(Cc1ccco1)C(=O)CNS(=O)(=O)c1ccc(C)cc1 | i | i | i | i | nt | nt
Nc1nc(Nc2ccc(N3CCOCC3)cc2)cc(Nc2ccncn2)n1 | i | i | i | i | nt | nt
Cc1ccc(-c2nc3ccccc3c(=O)n2NC(=O)c2ccco2)cc1C | 5.4 | i | i | i | i | i
Cc1cc(/C=C2\C(=O)NC(=S)N(c3ccc(F)cc3)C2=O)c(C)n1C1CC1 | 5.3 | i | i | i | i | i
O=C(NCC1CCCN(C(=O)C2CCCC2)C1)c1ccc(F)cc1 (configuration not stated) | 7.3 | i | i | i | i | i
COc1ccc(C(=O)NC(c2ccc(C)cc2)c2cc(Cl)c3cccnc3c2O)cc1 (configuration not stated) | i | i | i | i | nt | nt
Cn1c(=O)oc2cc(S(=O)(=O)N3CCC(N4CCCCC4)CC3)ccc21 | 5.9 | i | i | i | i | i
